In all, about 310,000 compounds went through this assay and about 14,000 (4.5%) showed an effect of 50% or more. Effects have a minus sign here. This is one part of a sample in which strong results are shown more often than they occur.
target: human ether-à-go-go-related gene (hERG) potassium channel (human, UniProt Q12809); test: primary screen, population patch clamp on CHO cells stably expressing hERG; higher = less effect of the substance
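Also: peak tail current of the secondary pulse compared with the same well before compound.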

Chain of human ether-à-go-go-related gene (hERG) potassium channel (Q12809 whole entry, looked up): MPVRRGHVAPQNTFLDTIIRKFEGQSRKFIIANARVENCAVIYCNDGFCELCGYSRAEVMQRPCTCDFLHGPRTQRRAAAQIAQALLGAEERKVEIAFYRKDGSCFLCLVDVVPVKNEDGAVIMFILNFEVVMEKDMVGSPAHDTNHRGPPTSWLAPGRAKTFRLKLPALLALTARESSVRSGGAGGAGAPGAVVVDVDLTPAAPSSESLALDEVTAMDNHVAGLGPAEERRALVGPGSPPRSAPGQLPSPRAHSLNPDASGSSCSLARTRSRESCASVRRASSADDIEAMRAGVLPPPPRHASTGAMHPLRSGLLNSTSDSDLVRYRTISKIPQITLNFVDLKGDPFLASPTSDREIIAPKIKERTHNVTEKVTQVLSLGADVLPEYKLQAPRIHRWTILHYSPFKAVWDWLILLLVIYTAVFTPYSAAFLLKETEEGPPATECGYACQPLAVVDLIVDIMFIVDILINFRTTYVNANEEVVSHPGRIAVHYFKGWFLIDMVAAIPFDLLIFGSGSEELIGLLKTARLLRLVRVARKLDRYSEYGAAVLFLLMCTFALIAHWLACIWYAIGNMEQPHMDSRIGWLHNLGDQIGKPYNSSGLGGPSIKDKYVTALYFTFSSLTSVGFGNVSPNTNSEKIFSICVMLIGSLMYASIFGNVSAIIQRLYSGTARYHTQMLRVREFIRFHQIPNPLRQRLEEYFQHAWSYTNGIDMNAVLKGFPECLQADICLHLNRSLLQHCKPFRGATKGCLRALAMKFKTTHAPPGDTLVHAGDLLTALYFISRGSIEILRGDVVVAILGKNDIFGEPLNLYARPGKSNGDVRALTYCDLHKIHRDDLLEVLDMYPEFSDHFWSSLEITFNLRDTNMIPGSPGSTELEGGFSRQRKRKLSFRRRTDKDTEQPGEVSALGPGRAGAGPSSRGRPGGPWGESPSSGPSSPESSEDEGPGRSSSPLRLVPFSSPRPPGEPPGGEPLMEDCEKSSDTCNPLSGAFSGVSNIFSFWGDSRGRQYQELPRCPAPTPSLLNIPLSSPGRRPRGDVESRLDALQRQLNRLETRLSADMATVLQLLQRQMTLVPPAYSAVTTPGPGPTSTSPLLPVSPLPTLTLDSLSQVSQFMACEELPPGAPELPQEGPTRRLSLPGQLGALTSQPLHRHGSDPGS

| SMILES | hERG current change (%, negative = inhibition) at 10uM [%] |
| --- | --- |
| O=C(Nc1nnc(-c2ccncc2)s1)Nc1ccccc1F | 14.2 |
| OCCN1CCN(c2nnc(-c3ccccc3)c3ccccc23)CC1 | -23.5 |
| CCOc1ccc(C(=O)CCC(=O)N2CCN(S(=O)(=O)c3cccc(F)c3)CC2)cc1 | -30.7 |
| COc1ccc(C2c3[nH]c4ccccc4c3CCN2CCCn2cccn2)c(F)c1 (stereo not drawn) | -3.85 |
| CCn1cc(C(=O)NC2CCCCC2)c(=O)c2ccc(C)nc21 | 8.6 |
| C/C=C(/C)C(=O)Nc1cccc(C2=NOC3(C2)C[C@@H](C(N)=O)N(C(=O)CCCCC)C3)c1 (stereo partly drawn) | -40.1 |
| Cc1nnc2c(SC(C)C)nc3ccccc3n12 | -77.2 |
| COCCCNC(=S)N(Cc1cccnc1)Cc1ccc(OC)c(OC)c1 | 12.4 |
| COc1ccc(C2NC(C(=O)O)CS2)cc1COCC(F)(F)F (stereo not drawn) | 3.38 |
| CCCCn1c(NCc2ccc(N(C)C)cc2)nc2ccccc21 | -43.7 |
| CC(Oc1cc2oc(=O)c3c(c2cc1Cl)CCCC3)C(=O)NCc1ccncc1 (stereo not drawn) | -41.8 |
| O=C(NCC(c1ccco1)N1CCc2ccccc2C1)c1cccc(Br)c1 (stereo not drawn) | -5.34 |
| COc1ccc(/C=C/C2=CCN(C)CC2)cc1.Cl | -19.7 |
| Cc1cc(C)c(C(=O)/C=C/c2ccc(C(C)C)cc2)c(=O)[nH]1 | 10 |
| O=C(NNC(=O)C1CCN(Cc2ccccc2)CC1)c1cccc(Cl)c1 | -14 |
| COc1ccc(-n2cc(CN(C)C(C)c3ccncn3)c(-c3cccc(F)c3)n2)cc1 (stereo not drawn) | -39.9 |
| CCCN(CC(=O)Nc1ccccc1C)C(=O)COc1c(C)cccc1C | -4.72 |
| Cn1c(CN2CCN(S(C)(=O)=O)CC2)nc2cc([N+](=O)[O-])ccc21 | -0.37 |
| O=C(O)C1CCN(S(=O)(=O)c2ccc(Oc3ccccc3)cc2)CC1 | 17.8 |
| CC(Oc1ccccc1)C(=O)N(CCC1=CCCCC1)c1c(N)n(Cc2ccccc2)c(=O)[nH]c1=O (stereo not drawn) | -48.6 |
| Cc1ccc(S(=O)(=O)N2CCOCC2)cc1C(=O)Nc1ccc2c(c1)CCC2 | -10.6 |

| SMILES | hERG current change (%, negative = inhibition) at 10uM [%] |
| --- | --- |
| Cc1ccc(N2CC(C(=O)Nc3ccc(C)c(S(=O)(=O)N(C)C)c3)CC2=O)cc1 (stereo not drawn) | -25.2 |
| CC(C)Cn1c(N)c(C=O)c(=O)n(C)c1=O | 26.4 |
| COc1ccccc1CNc1nc2ccccc2n1CCN1CCCCC1 | -61.5 |
| COc1ccc(CNC(=O)[C@H](C)NC(=O)C2CCN(C(=O)[C@@H](N)CCSC)CC2)cc1 | 5.47 |
| CC(=O)Nc1ccccc1C(=O)C(=O)Nc1cccc(C(=O)NCc2ccc(C)cc2)c1 | -58.3 |
| O=C(O)C1C2CCC(C2)C1C(=O)NCc1ccccn1 (stereo not drawn) | 16.1 |
| CCS(=O)(=O)N1CCC(C(=O)N2CCOCC2)CC1 | 12 |
| CCOC(=O)c1c(N)nn(C(=O)c2ccccc2F)c1-c1ccc(OC)cc1 | 3.53 |
| CCOC(=O)C1CCCN(c2c(N3CCN(C4CCCCC4)CC3)c(=O)c2=O)C1 (stereo not drawn) | -55.8 |
| COc1ccc(/C=N/NC(=O)c2ccncc2)cc1CN1CCCc2ccccc21 | -26.1 |
| Cc1ccc(C2=NCCn3c2c2ccc([N+](=O)[O-])cc2[n+]3[O-])cc1 | -7.51 |
| CCN1CCN(CCCN(Cc2ccco2)C(=S)Nc2ccc(Cl)cc2)CC1 | -64.2 |
| O=C(NCCO)/C(=C\c1ccc([N+](=O)[O-])o1)NC(=O)c1ccccc1 | 1.55 |
| Brc1ccc(-c2cnc(-c3cccs3)o2)cc1 | -3 |
| CCc1cccc(CC)c1NC(=O)c1cccc(S(=O)(=O)N2CCN(C)CC2)c1 | -4.14 |
| CCOC(=O)C1CCN(C(=O)CCc2c(C)nc3cc(-c4ccc(OC)cc4OC)nn3c2C)CC1 | -70.7 |
| COc1ccc(N(CC(O)CN2CCOCC2)S(=O)(=O)c2ccc(C)cc2)cc1 (stereo not drawn) | -45.2 |
| CN(C)CCNC(=O)/C(=C/c1ccc(-c2cccc(Cl)c2)o1)NC(=O)c1ccccc1 | -72 |
| Cc1cccc2sc(N(CCN(C)C)C(=O)c3cc(Cl)sc3Cl)nc12.Cl | -22.7 |
| CCOC(=O)N1CCN(c2ncnc3scc(-c4ccccc4)c23)CC1 | -32.6 |
| COc1cccc(N2CCN(S(=O)(=O)c3cccc4cccnc34)CC2)c1 | 15.5 |

From PMC4336329 (PLoS ONE, 2015)
